Test results as given in PubChem BioAssay AID1159580 (chemical genetic matrix, 2015).
Values joined by “and” are separate entries in the source; they are usually repeats but may differ in a detail not shown here. Equal entries are not always repeated. About 2,000 (36%) of roughly 5,500 compounds were called active. About 18% were inconclusive and are not listed. No stated cut-off is given here; in the data, active means normalized growth mostly below about 0.91 (no sharp cut-off); inconclusive means no clear call, values can overlap the other calls; inactive means mostly above about 0.92. Some of the results follow.

Experiment: chemical genetic growth profiling, strain panel (AID 1159580);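 further: tested at 20 µM; growth read once vehicle control cultures reached saturation at 30 °C; 1 = growth at the plate median or of vehicle wells; lower values mean less growth of the strain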
Conditions: S. cerevisiae deletion strains, growth OD

Measured: normalized growth

CCCCN1CCCCC1C(=O)Nc1c(C)cccc1C (configuration not stated)
inactive: locus YAL013W, strain DEP1, hits give low values 1.02 | locus YAL021C, strain ccr4, hits give low values 0.992 | locus YAL026C, strain drs2, hits give low values 1.01 | locus YAL030W, strain snc1, hits give low values 0.991 | locus YBL061C, strain skt5, hits give low values 0.992 | locus YBR009C, strain hhf1, hits give low values 0.976 | locus YBR021W, strain FUR4, hits give low values 1.01 | locus YBR023C, strain chs3, hits give low values 0.977 | locus YBR171W, strain sec66, hits give low values 0.991 | locus YBR229C, strain ROT2, hits give low values 1.02 | locus YBR231C, strain swc5, hits give low values 0.995 | locus YBR279W, strain paf1, hits give low values 0.994 | locus YCL011C, strain gbp2, hits give low values 0.986 | locus YCL016C, strain dcc1, hits give low values 1 | locus YCL029C, strain bik1, hits give low values 0.986 | locus YCL061C, strain MRC1, hits give low values 0.981 | locus YCL069W, strain vba3, hits give low values 0.99 | locus YCR088W, strain abp1, hits give low values 0.986 | locus YDL005C, strain med2, hits give low values 0.984 | locus YDL035C, strain GPR1, hits give low values 1.03 | locus YDL040C, strain nat1, hits give low values 1 | locus YDL074C, strain BRE1, hits give low values 1.01 | locus YDL101C, strain DUN1, hits give low values 1.01 | locus YDL134C, strain PPH21, hits give low values 1.01 | locus YDL185W, strain tfp1, hits give low values 0.995 | locus YDL192W, strain arf1, hits give low values 1 | locus YDR001C, strain nth1, hits give low values 0.978 | locus YDR069C, strain doa4, hits give low values 0.972 | locus YDR101C, strain arx1, hits give low values 1 | locus YDR137W, strain rgp1, hits give low values 0.965 | locus YDR150W, strain NUM1, hits give low values 1.02 | locus YDR159W, strain sac3, hits give low values 0.984 | locus YDR162C, strain NBP2, hits give low values 1.02 | locus YDR195W, strain ref2 0.967 | locus YDR297W, strain sur2, hits give low values 0.986 | locus YDR318W, strain mcm21, hits give low values 0.995 | locus YDR334W, strain swr1, hits give low values 0.969 | locus YDR335W, strain msn5, hits give low values 0.987 | locus YDR388W, hits give low values 0.986 | locus YDR392W, strain spt3, hits give low values 0.991 | locus YDR502C, strain sam2, hits give low values 1 | locus YEL003W, strain gim4, hits give low values 0.983 | locus YEL037C, strain rad23, hits give low values 0.993 | locus YEL061C, strain CIN8 (second series), hits give low values 0.973 | locus YEL061C, strain CIN8, hits give low values 1.01 | locus YER015W, strain faa2, hits give low values 0.992 | locus YER016W, strain bim1, hits give low values 0.987 | locus YER110C, hits give low values 0.995 | locus YER111C, strain swi4, hits give low values 1.01 | locus YER155C, strain BEM2 (second series), hits give low values 0.997 | locus YER155C, strain BEM2, hits give low values 1 | locus YER167W, strain BCK2, hits give low values 1.03 | locus YFR010W, strain ubp6, hits give low values 0.974 | locus YGL078C, strain dbp3, hits give low values 0.996 | locus YGL086W, strain mad1, hits give low values 1.01 | locus YGL167C, strain pmr1, hits give low values 0.992 | locus YGL173C, strain kem1, hits give low values 1.01 | locus YGL227W, strain vid30, hits give low values 0.973 | locus YGL240W, strain doc1, hits give low values 0.98 | locus YGL248W, strain PDE1, hits give low values 1.02 | locus YGL253W, strain hxk2, hits give low values 0.994 | locus YGR078C, strain PAC10, hits give low values 1.01 | locus YGR135W, strain pre9, hits give low values 0.997 | locus YGR229C, strain SMI1, hits give low values 1.01 | locus YGR252W, strain gcn5, hits give low values 1.06 | locus YHR013C, strain ard1, hits give low values 0.988 | locus YHR027C, strain rpn1, hits give low values 0.99 | locus YHR030C, strain SLT2, hits give low values 1.01 and 0.987 | locus YHR079C, strain IRE1 (second series), hits give low values 0.99 | locus YHR079C, strain IRE1, hits give low values 0.975 | locus YHR094C, strain hxt1, hits give low values 0.997 | locus YHR129C, strain ARP1, hits give low values 1.01 | locus YHR142W, strain chs7, hits give low values 0.999 | locus YHR200W, strain rpn10, hits give low values 0.986 | locus YIL066C, strain RNR3, hits give low values 1.01 | locus YIL073C, strain SPO22, hits give low values 0.989 | locus YIL125W, strain kgd1, hits give low values 0.997 | locus YIR030C, strain dcg1, hits give low values 0.992 | locus YJL092W, strain hpr5, hits give low values 0.969 | locus YJL095W, strain BCK1 (second series), hits give low values 0.995 | locus YJL095W, strain BCK1, hits give low values 1 and 0.971 | locus YJL115W, strain asf1, hits give low values 0.998 | locus YJL129C, strain trk1, hits give low values 0.966 | locus YJL134W, strain LCB3, hits give low values 1.01 | locus YJL154C, strain vps35, hits give low values 0.991 | locus YJL164C, strain tpk1, hits give low values 0.978 | locus YJL166W, strain qcr8, hits give low values 0.994 | locus YJL168C, strain set2, hits give low values 0.99 | locus YJL187C, strain SWE1 (second series), hits give low values 1.01 | locus YJL187C, strain SWE1, hits give low values 0.99 | locus YJR043C, strain POL32, hits give low values 1.01 | locus YJR066W, strain TOR1, hits give low values 0.957
